Data on eight compounds can be found in PubChem BioAssay.

Activity calls are given as the source filed them.

The nature of assay [1]: adipocyte viability effects, profiling panel, cell-based, 3T3-L1 adipocytes, calcein-AM fluorescence, 48 h, basal (AID 1163). The following applies: 3T3-L1 adipocytes viability, higher = more signal.
The nature of assay [2]: HepG2 cell viability effects, profiling panel, calcein-AM fluorescence, 48 h, basal (AID 1164). The following applies: higher = more signal.
Assay [3] can be described thus: MM1S cell viability effects, profiling panel, calcein-AM fluorescence, 48 h, basal (AID 1165).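 Note: viability of MM1S multiple myeloma cells under basal unstimulated conditions.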 The following applies: higher = more signal.
Assay [4] is described as follows: basal RPMI8226 viability, no added stimulus, profiling panel, cell-based, calcein-AM fluorescence, 48 h, PK04 Diversity Set (AID 1166).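 Note: cells grown under basal conditions without added stimulus.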 The settings on record: RPMI8226 myeloma viability, higher = more signal.
A short description of assay [5]: basal HepG2 mitochondrial membrane potential changes, profiling panel, cell-based, JC-1 fluorescence, 24 h, 100 nL compound (AID 1167). The following applies: higher = more signal.
Assay [6] is described as follows: basal 3T3-L1 adipocyte mitochondrial potential changes, profiling panel, cell-based, JC-1 fluorescence, 3T3-L1 adipocytes, 24 h, 100 nL compound (AID 1168). The following applies: JC-1 mitochondrial fluorescence, higher = more signal, called active from +8 up or from −8 down.
A short description of assay [7]: basal RPMI8226 mitochondrial membrane potential changes, profiling panel, cell-based, JC-1 fluorescence, 24 h, 100 nL compound (AID 1169). The following applies: RPMI8226 myeloma, JC-1 mitochondrial potential fluorescence, higher = more signal.
Assay [8] can be described thus: basal MM1S mitochondrial membrane potential changes, profiling panel, cell-based, JC-1 fluorescence, 24 h, 100 nL compound (AID 1170). The settings on record: higher = more signal.
The nature of assay [9]: A549 lung cancer cell viability effects, profiling panel, resazurin fluorescence, 24 h, PK04 Diversity Set (AID 1171). The settings on record: higher = more signal, called active from +8 up or from −8 down. In general terms: The colour change of resazurin is a common sign of viable cells or microbes.
Assay [10] in a line: HepG2 liver cancer cell viability effects, profiling panel, resazurin fluorescence, 24 h, PK04 Diversity Set (AID 1172). The following applies: higher = more signal.
Assay [11] can be described thus: basal S. cerevisiae growth modulation, no modifier, primary screen, OD600, strain BY4716, 24 h, basal condition (AID 1173). The settings on record: OD600, 24 h, higher = more signal, called active from +8 up or from −8 down.
A short description of assay [12]: MM1S myeloma cell viability, profiling panel, resazurin fluorescence, basal, 24 h, PK04 Diversity Set (AID 1174).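 Note: MM1S multiple myeloma cell line.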 The settings on record: higher = more signal, called active from +8 up or from −8 down.
The target in assay [13] is Dihydroorotate dehydrogenase (quinone), mitochondrial (Plasmodium falciparum (isolate 3D7)) (UniProt Q08210). In words: PfDHODH enzyme inhibitors, primary screen, biochemical, C-terminal His tag, absorbance 600 nm (AID 1175).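 Note: recombinant parasite enzyme with a five histidine tag at its C terminus.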 The following applies: DCIP absorbance 600 nm, higher = more signal, called active from +8 up or from −8 down.
Assay [14] in a line: S. cerevisiae RM11-1a growth modifiers, primary screen, strain RM11-1a, OD600, basal, 24 h (AID 1177).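 Note: cultures grown under basal conditions with no added stressor.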 The settings on record: OD600, 24 h, higher = more signal, called active from +8 up or from −8 down.
A short description of assay [15]: E. coli acrAB mutant growth effects, primary screen, E. coli filamentation inducers, strain DRC39, OD650, 24 h (AID 1178).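 Note: growth measured as culture turbidity by optical density at 650 nm.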 The settings on record: higher = more signal, called active from +8 up or from −8 down.
The nature of assay [16]: E. coli acrAB mutant growth effects, primary screen, E. coli filamentation inducers, strain DRC39, OD650, 48 h (AID 1179).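 Note: screen aims at cell division blockers that make cells filament.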 The settings on record: E. coli DRC39 delta-acrAB growth, higher = more signal, called active from +8 up or from −8 down.
The nature of assay [17]: RPMI8226 myeloma cell viability, profiling panel, resazurin fluorescence, basal, 24 h, PK04 Diversity Set (AID 1180).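 Note: RPMI8826 multiple myeloma cell line at 5000 cells per well.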 The following applies: higher = more signal.
Assay [18] deals with E3 ubiquitin-protein ligase XIAP (Homo sapiens) (UniProt P98170). Nature of the assay: XIAP binders, primary screen, biophysical, small-molecule microarray, fluorescence 635 nm (AID 1181).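 Note: score merges 667 nm emission and signal to noise over triplicate slides.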 The settings on record: small-molecule microarray binding, higher = more signal.
For assay [19], the system named is XIP peptide (Xip251-270) binding. In words: small-molecule binders of XIP peptide, primary screen, biochemical, small-molecule microarray, fluorescence 635/667 nm, 0.1 µg/mL protein (AID 1182). The settings on record: fluorescent protein binding, 635 nm, higher = more signal, called active from +8 up or from −8 down.
For the next assay, the system named is XIP peptide (Xip251-270). In words: small-molecule binders of XIP peptide, primary screen, biochemical, small-molecule microarray, fluorescence 635/667 nm, 0.5 µg/mL protein (AID 1183). The following applies: small-molecule microarray binding, fluorescence 635 nm; higher = more signal.

Sequence of E3 ubiquitin-protein ligase XIAP (Homo sapiens) (P98170 whole entry, looked up): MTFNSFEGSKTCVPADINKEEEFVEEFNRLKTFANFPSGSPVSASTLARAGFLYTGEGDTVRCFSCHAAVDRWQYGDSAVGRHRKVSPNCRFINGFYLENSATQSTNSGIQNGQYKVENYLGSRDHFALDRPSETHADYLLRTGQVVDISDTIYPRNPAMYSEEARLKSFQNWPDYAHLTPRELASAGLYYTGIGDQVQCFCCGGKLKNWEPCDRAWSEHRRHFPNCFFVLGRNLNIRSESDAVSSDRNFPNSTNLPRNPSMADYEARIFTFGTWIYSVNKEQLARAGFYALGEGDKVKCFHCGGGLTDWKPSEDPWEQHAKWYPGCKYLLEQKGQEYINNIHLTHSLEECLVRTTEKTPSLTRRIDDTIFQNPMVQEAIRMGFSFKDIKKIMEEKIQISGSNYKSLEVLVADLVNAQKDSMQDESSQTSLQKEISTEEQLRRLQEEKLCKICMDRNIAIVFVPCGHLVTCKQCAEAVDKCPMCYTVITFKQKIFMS
Sequence of Dihydroorotate dehydrogenase (quinone), mitochondrial (Plasmodium falciparum (isolate 3D7)) (Q08210 whole entry, looked up): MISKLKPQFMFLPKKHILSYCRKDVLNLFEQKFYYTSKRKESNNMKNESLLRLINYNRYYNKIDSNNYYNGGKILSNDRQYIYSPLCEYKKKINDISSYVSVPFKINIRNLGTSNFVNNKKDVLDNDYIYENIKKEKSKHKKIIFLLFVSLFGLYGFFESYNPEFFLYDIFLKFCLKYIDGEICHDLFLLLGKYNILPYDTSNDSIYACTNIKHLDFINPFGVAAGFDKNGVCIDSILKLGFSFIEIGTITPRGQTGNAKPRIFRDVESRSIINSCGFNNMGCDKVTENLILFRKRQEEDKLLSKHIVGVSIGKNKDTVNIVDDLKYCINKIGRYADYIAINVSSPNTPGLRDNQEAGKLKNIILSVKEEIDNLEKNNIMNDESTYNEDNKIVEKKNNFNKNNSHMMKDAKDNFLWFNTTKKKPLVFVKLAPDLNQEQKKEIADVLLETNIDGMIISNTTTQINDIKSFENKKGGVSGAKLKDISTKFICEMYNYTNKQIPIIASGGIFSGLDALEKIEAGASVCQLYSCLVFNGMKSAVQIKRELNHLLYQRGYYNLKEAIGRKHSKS

Take `O=C1N(CCS(=O)(=O)c2ccccc2)Cc2ccccc2[C@@H]2OC(c3ccc(OCCCO)cc3)=N[C@]12Cc1ccccc1`: the z-score in [1] is 2.11; in assay [2] it was 0.288; in assay [3], -0.0623; in assay [4], -0.222; in [5] it was 0.194; in assay [6] it was 0.401 (inactive). Moreover, the z-score in assay [7] is -1.11; in [8], -0.693; in [9], -0.77 (inactive); in assay [10], 0.309; in assay [11], 1.72 (inactive); in assay [12], -0.739 (inactive). Moreover, the z-score in assay [14] is 4.1 (inactive); in [15], 2.25 (inactive); in assay [16], 1.05 (inactive); in assay [17], -0.384. For the same compound, the composite z-score in [13] is 0.913 (inactive); in assay [18], -0.121; in assay [19], 1.73 (inactive); with XIP peptide (Xip251-270), 0.927.
With `CCN(CC)c1ccc(N2CC=CC34O[C@@H]5C=CCOC(=O)[C@@H]5[C@H]3C(=O)N(C(C)CO)[C@@H]4C2=O)cc1` (stereo not given in full), the z-score in assay [1] was 0.754; in assay [2], 0.0598; in assay [3], 1.15; in assay [4] it was -0.262; in [5], 0.469; in assay [6] it was 0.382 (inactive). Besides, the z-score in assay [7] was -0.809; in assay [8], 0.907; in assay [9] it was 0.924 (inactive); in [10], 0.878; in [11] it was -0.746 (inactive); in [12] it was 1.3 (inactive). Further, the z-score was -0.0464 (inactive) in assay [14], 1.7 (inactive) in assay [15], 1.31 (inactive) in assay [16] and 0.587 in assay [17]. The composite z-score in assay [13] is -0.393 (inactive); in [18] it was -0.0277; in assay [19], 0.149 (inactive); in the assay with XIP peptide (Xip251-270) it was -1.73.
In the case of `CC1CC/C=C\[C@H]2OC34C=CCN(C(C)C)C(=O)[C@H]3N(C(CO)C(C)C)C(=O)[C@@H]4C2C(=O)O1` (stereo not given in full), the z-score was 0.252 in [1]; -0.0224 in assay [2]; 1.4 in assay [3]; 0.652 in [4]; 0.686 in assay [5]; 1.39 (inactive) in assay [6]. The z-score in assay [7] is -0.723; in [8] it was 1.62; in assay [9], 0.351 (inactive); in assay [10], 0.788; in [11], -0.718 (inactive); in [12], 1.15 (inactive). For the same compound, the z-score in assay [14] is -0.488 (inactive); in [15], 1.36 (inactive); in assay [16], 1.46 (inactive); in [17], 0.838. The composite z-score in assay [13] was -1.87 (inactive); in assay [18], -0.194; in assay [19], 0.0648 (inactive); in the assay on XIP peptide (Xip251-270) it was -1.15.
As to `C=C(COC)/C(=C/C[C@H](OC(C)=O)c1cccc(OCCO)c1)c1cc(C(=O)OC)ccc1OC`, the z-score in assay [1] is 0.81; in assay [2] it was -2.15; in [3], 0.0939; in [4], -1.1; in assay [5] it was 0.616; in assay [6] it was 1.88 (inactive). For the same compound, the z-score in [7] was -0.252; in [8], 0.471; in assay [9], -1.03 (inactive); in [10], -0.231; in assay [11], -17.6 (active); in assay [12] it was 0.975 (inactive). For the same compound, the z-score was -21.4 (active) in assay [14], 1.24 (inactive) in [15], 0.802 (inactive) in [16] and 0.59 in [17]. The composite z-score is -9.35 (active) in assay [13], 0.0077 in assay [18], 0.876 (inactive) in [19] and 0.876 with XIP peptide (Xip251-270).
As to `CCOC(=O)C[C@H]1[C@H](OC(=O)c2cc3ccccc3oc2=O)[C@@H](NC(=O)c2ccccc2)c2cc(OCCCO)ccc2N1C(=O)Cc1ccc(OC)cc1`, the z-score in assay [1] is 2.5; in assay [2], -0.382; in [3] it was 0.497; in assay [4], -1.86; in assay [5] it was 1.66; in assay [6], 0.965 (inactive). The z-score in [7] is -0.295; in assay [8] it was 1.13; in assay [9], -0.53 (inactive); in [10], -0.259; in [11], -1.99 (inactive); in assay [12], 0.757 (inactive). Moreover, the z-score is -0.859 (inactive) in [14], 3.23 (inactive) in assay [15], 1.78 (inactive) in [16] and 0.625 in [17]. The composite z-score in assay [13] is -2.68 (inactive); in [18] it was -0.139; in [19], 0.282 (inactive); in the assay on XIP peptide (Xip251-270), 0.273.
In the case of `CCOC(=O)C[C@H]1[C@H](OC(=O)c2ccc(C(=O)c3ccccc3)cc2)[C@@H](NC(=O)Cc2ccc(OC)cc2)c2cc(OCCCO)ccc2N1C(=O)Cc1ccc(OC)cc1`, the z-score was 0.234 in assay [1]; 0.398 in [2]; 0.856 in assay [3]; -0.481 in assay [4]; 2.05 in assay [5]; 0.755 (inactive) in [6]. For the same compound, the z-score in assay [7] was -0.131; in assay [8] it was 0.356; in assay [9], 1.54 (inactive); in assay [10], 0.964; in assay [11] it was -1.99 (inactive); in assay [12] it was 0.0905 (inactive). Besides, the z-score was -1.05 (inactive) in [14], 1.74 (inactive) in assay [15], 1.06 (inactive) in assay [16] and 0.678 in assay [17]. Further, the composite z-score was 0.735 (inactive) in assay [13], 0.0871 in assay [18], 0.608 (inactive) in assay [19] and 0.0768 with XIP peptide (Xip251-270).
On to `Cc1ccc(S[C@]2(C(=O)NCCN3CCOCC3)CC(=O)N(Cc3cc(C(F)(F)F)cc(C(F)(F)F)c3)[C@@H]2c2ccc(CO)cc2)cc1`, for which the z-score in assay [1] is 0.947; in assay [2] it was -0.0671; in assay [3] it was 1.15; in [4], 0.603; in assay [5] it was 1.18; in assay [6], 0.784 (inactive). Besides, the z-score in [7] is -0.0854; in assay [8], 0.685; in assay [9] it was 3.33 (inactive); in assay [10], 1.08; in assay [11] it was -1.76 (inactive); in assay [12] it was 0.828 (inactive). For the same compound, the z-score in assay [14] is -2.54 (inactive); in [15] it was 1.01 (inactive); in assay [16] it was 1.45 (inactive); in [17], 0.672. In addition, the composite z-score is -0.911 (inactive) in assay [13], 0.0808 in assay [18], -0.316 (inactive) in [19] and 0.0326 in the assay on XIP peptide (Xip251-270).
In the case of `C=C(CCCC)/C(=C/C[C@H](OC(=O)c1ccncc1)c1ccc(CO)o1)c1cnc2ccccc2c1`, the z-score in assay [1] is 0.87; in assay [2], -0.76; in assay [3], -2.31; in assay [4], 0.117; in [5], 0.265; in assay [6] it was 1.03 (inactive). Further, the z-score was 0.519 in assay [7]; -0.656 in assay [8]; 0.274 (inactive) in [9]; 0.921 in [10]; -1.7 (inactive) in assay [11]; 0.511 (inactive) in assay [12]. The z-score is -0.716 (inactive) in assay [14], 1.67 (inactive) in [15], 1.01 (inactive) in assay [16] and 0.874 in assay [17]. Moreover, the composite z-score in [13] is -6.96 (inactive); in assay [18], -0.105; in assay [19], 0.291 (inactive); in the assay with XIP peptide (Xip251-270), 0.413.
